In the library only some 19% were active in any assay of this set; here they are far more common.
TDP1 cell CPT: DT40-hTDP1 cell growth loss with CPT; chicken DT40 Tdp1-/-;hTDP1 cells + 20 nM CPT, ATP luminescence, 48 h; Potency, µM (top dose mostly 46.2 µM), for the others: top-dose activity change, negative = growth inhibition, most hits filed as inhibitors; 420,000 tested, 12% active; AID 686979; note: nearly all actives have a fitted effect of over 55% in size
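Chicken DT40 Tdp1-/- cells complemented with human TDP1, 400 cells/well, exposed to compounds plus 20 nM camptothecin for at least 48 h at 37 C; viability read as ATP content by CellTiter-Glo luminescence.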
HT1080NT lethal: kills 2HG-producing HT-1080-NT fibrosarcoma cells; HT-1080-NT fibrosarcoma viability, CellTiter-Glo ATP luminescence, 48 h; Potency, µM (highest dose often 46.1 µM), for inactives: at the highest dose activity, negative = less viability, actives largely listed as cytotoxic; 360,000 tested, 1.6% active;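 note: NT is the 2HG producing partner of a matched IDH1 knockdown line; 0% = DMSO-treated cells and -100% = media-only wells without cells; nearly all actives have a fitted effect of over 55% in size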
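Luminescent CellTiter-Glo readout after 48 hours of compound exposure at 37 degrees C defined viability of HT-1080-NT cells. Activity was normalized to DMSO wells and cell-free media wells; concentration-response curves were fitted and assigned curve classes.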
HT1080 IDH1KD tx: toxicity to HT-1080 IDH1 knockdown cells (counter line); Potency, µM (titrated, usually from 46.1 µM), for inactives: at the highest dose activity, negative = toxicity, usual class: cytotoxic; HT-1080 IDH1 knockdown viability, ATP luminescence, 48 h; 360,000 tested, 2% active;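 note: 0% = DMSO wells and -100% = cell-free medium wells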
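CellTiter-Glo luminescence after 48 h compound exposure at 37 degrees C of IDH1-knockdown HT-1080 cells in 5% FBS RPMI. %Activity scaled between DMSO wells and cell-free media wells, with curves fitted and assigned curve classes.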
TDP1 cell noCPT: qHTS for Inhibitors of human tyrosyl-DNA phosphodiesterase 1 (TDP1): qHTS in cells in absence of CPT; DT40 Tdp1-/- hTDP1 cells, no CPT, ATP luminescence, 48 h; Potency, µM (series often up to 46.2 µM), for inactives: top-dose activity change, negative = growth inhibition, most hits filed as inhibitors; 420,000 tested, 15% active; AID 686978, 2013; note: nearly all actives have a fitted effect of over 55% in size
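Chicken DT40 Tdp1-/- cells complemented with human TDP1, screened without camptothecin (DMSO vehicle only), 400 cells/well. Compounds pin-transferred, cells incubated at 37 °C for at least 48 hr. Growth read as ATP-dependent luminescence (CellTiter-Glo, 30 min at RT).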
KB-V1 MDR tox: KB-V1 MDR subline cytotoxicity; KB-V1 MDR cells viability, CellTiter-Glo, 72 h; Potency, µM (doses to about 46.1 µM), actives largely listed as cytotoxic; 400,000 tested, 3.4% active; note: nearly all actives have a fitted effect of over 60% in size
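Drug-selected KB-V1 cells, grown in DMEM lacking phenol red with 10% FBS, receive compound titrations; after three days at 37 degrees C, surviving cell ATP is quantified by CellTiter-Glo luminescence and responses normalized and curve-fitted.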
KB-3-1 tox: kills parental KB-3-1 adenocarcinoma cells; Potency, µM (series often up to 46.1 µM), hits mostly cytotoxic; 400,000 tested, 1.4% active; KB-3-1 viability, CellTiter-Glo ATP luminescence, 72 h; note: nearly all actives have a fitted effect of over 60% in size
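Cytotoxicity measured as CellTiter-Glo luminescence after 72 h at 37 C. Compound titrations were pinned onto drug-naive KB-3-1 parental adenocarcinoma cells grown in DMEM with 10% FBS, and normalized data fitted to concentration-response curves.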
An asterisk follows results filed as active; i = inactive; ? = inconclusive; . = no result given; [ ] = remark or other dose. Calls come from the whole dose curve; as a rule, active = well fitted curve in the direction sought with a large enough effect; inconclusive = small, poorly fitted or top-dose-only effect, or another doubt; inactive = no such curve, though single readings can be large; an effect the other way counts as inactive or inconclusive. Unless noted, % is set by controls: 0 for no effect and ±100 for the full control effect; potency is the fitted concentration of half-maximal effect.

SMILES	TDP1 cell CPT	HT1080NT lethal	HT1080 IDH1KD tx	TDP1 cell noCPT	KB-V1 MDR tox	KB-3-1 tox
O=C(NC12CC3CC(CC(C3)C1)C2)c1cccc([N+](=O)[O-])c1	-24%	-2%	-6%	-9%	i	i
CCN(CC)c1ccc2cc(-c3nnc(-c4ccncc4)o3)c(=O)oc2c1	12µM*	-1%[9.24 µM]	4%	21µM*	i	i
O=C(CSc1nnc(Cn2c(=O)sc3ccccc32)n1CCc1ccccc1)N1CCOCC1	-21%	22%	-1%	-30%	18µM*	i
CCC(=O)N1CCCC(C(=O)c2ccc(-c3ccccc3)cc2)C1 (stereo not given)	?	-3%	-29%	?	i	?
CC(C)(C)OC(=O)NCCCC[C@H](NC(=O)c1nc[nH]c1C(=O)NC(c1ccccc1)c1ccccc1)C(=O)OC(C)(C)C	15µM*	?	?	?	i	?
CCOC(=O)C1=C(C)Nc2ccccc2N=C1NC(=O)C1CCN(C(=O)c2ccccc2C)CC1	?	-14%	-3%	-18%	i	?
COc1ccc(Cl)cc1NC(=O)c1nnn(CC(=O)Nc2ccc(C)c(C)c2)c1N	-14%	?	6%	18%	?	i
COc1cccc(-c2cc(C(=O)N3CCN(C(c4ccccc4)c4ccccc4)CC3)no2)c1	21µM*	-15%	-4%	26µM*	i	i
Cc1ccc(S(=O)(=O)N(C)C)cc1NC(=S)NC1CCCC(C)C1C (stereo not given)	21µM*	1%	12%	?	?	i
CN(C)c1cc(C(F)(F)F)nc(-c2ccccn2)n1	-16%	?	?	-18%	?	i
C#CCn1c(=NC(=O)c2ccc(Cl)s2)sc2cccc(OC)c21	?	-1%	10%	?	i	i
O=C(N/N=C/c1ccc(O)c(Br)c1)c1cc2c(ccc3ccccc32)o1	?	-1%	26%	-4%	i	i
COc1ccc(NC2=C(Cl)C(=O)N(CCc3ccccc3)C2=O)cc1	?	-1%	-7%	?	i	i
C=CCn1c(=NC(=O)C2COc3ccccc3O2)sc2cccc(OC)c21 (stereo not given)	?	-3%	1%	23µM*	?	?
CCc1cc(C(=O)Cc2cnn(-c3ccccc3)c2)c(O)cc1O	-20%	-2%	-17%	-20%	23µM*	i
CCOc1ccccc1NC(=O)c1cc(=O)c2ccccc2o1	5%	-7%	1%	-12%	i	i
COc1ccc(-n2nc3c(c2NC(=O)C(C)Cl)CSC3)cc1 (stereo not given)	-14%	2%	0%	-25%	i	i
CCCCN1CC[C@H]2C=CC[C@@H](C(=O)NC3CCCCC3)[C@H]2C1=O	?	.	.	?	?	i
COc1cccc(OCC(=O)Nc2ccncc2)c1	1%	-13%	-9%	?	i	?
CCC(C)(C)NC(=O)C(c1cccnc1)N(C(=O)c1csnn1)c1ccccc1 (stereo not given)	0%	-4%	1%	8%	i	i
CC(C)(C)NC(=O)NC(=O)COc1ccc(Br)cc1Br	-26%	?	-26%	-30%	i	i
CC(C)c1ccc2[nH]c3c(c2c1)CCCC3=O	3%	21µM*	?	-22%	13µM*	i
CCCNC(=O)C12CCC(C)(c3nc4cc(C)c(C)cc4nc31)C2(C)C (stereo not given)	18µM*	-11%	-10%	23µM*	i	i
COc1ccc(NC(=O)c2ccccc2-c2ccccc2)c(C)c1	?	6%	4%	?	i	i
O=C1CC(c2ccc3c(c2)OCO3)c2cc3c(cc2N1)OCO3 (stereo not given)	-29%	-4%	-8%	?	i	i
